HCV inh – qHTS Assay for Inhibitors of Hepatitis C Virus (HCV). AID 651820, 2012. Huh7.5.1 HCVcc-Cre infection, luciferase reporter, 44 h. 340,000 tested, 3.4% active. Potency, µM (top dose mostly 41.8 µM), without a hit: at the top dose activity change, negative = inhibition, actives largely listed as inhibitors; note: % is set by controls: 0 for no effect and ±100 for the full control effect
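Infectious HCVcc-Cre (~0.5 moi) was added to cells just after compound, with cells seeded 4 h earlier at 1,000 per well. Luciferase activity after 44 h culture reported infection; substrate was incubated 15 min at room temperature before reading.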
NS1 function inh – qHTS Assay for Inhibitors of Influenza NS1 Protein Function; Potency, µM (top dose mostly 46.1 µM), for inactives: top-dose activity, positive = more growth; 270,000 tested, 0.4% active; calls by dose curve; note: actives are rising curves; nearly all actives have a fitted effect of over 50% in size
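S. cerevisiae expressing influenza A NS1, grown in glucose, washed, then diluted 1:100 into pH 6.0 -URA galactose medium with 23 nl compound. Growth recovery read as OD600; NS1-free strain serves as control.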
VACV mCherry inh – qHTS for Stage-Specific Inhibitors of Vaccinia Orthopoxvirus: mCherry Reporter Primary qHTS; 310,000 tested, 0.63% active; Vaccinia virus mCherry reporter infection, fluorescence; Potency, µM (top dose mostly 36.5 µM), for the others: at the highest dose activity change, negative = inhibition, hits mostly inhibitors; calls by dose curve; tested in A549 cells; note: % is set by controls: 0 for no effect and ±100 for the full control effect; nearly all actives have a fitted effect of over 35% in size
Vaccinia Venus – qHTS for Stage-Specific Inhibitors of Vaccinia Orthopoxvirus: Venus Reporter Primary qHTS | AID 720580, 2013 | 330,000 tested, 0.46% active | Potency, µM (highest dose often 36.5 µM), inactives show top-dose activity change, negative = inhibition, actives largely listed as inhibitors | Vaccinia virus Venus reporter expression, fluorescence; calls by dose curve; tested in A549 cells; note: % is set by controls: 0 for no effect and ±100 for the full control effect; nearly all actives have a fitted effect of over 30% in size
Pf growth 96h – Primary qHTS for delayed death inhibitors of the malarial parasite plastid, 96 hour incubation | P. falciparum luciferase reporter growth, 96 h | Potency, µM (doses to about 28.7 µM), for the others: at the top dose activity change, negative = inhibition, actives largely listed as inhibitors | 320,000 tested, 6.9% active | AID 504834, 2011; note: % is set by controls: 0 for no effect and ±100 for the full control effect
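Cell-based qHTS: luciferase-tagged P. falciparum in erythrocytes (2% hematocrit, 0.05% parasitemia final) incubated with compounds for 96 hours, 37 C, 5% CO2; luciferase detection reagent then added and luminescence measured.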
Pf growth 48h – Primary qHTS for delayed death inhibitors of the malarial parasite plastid, 48 hour incubation. P. falciparum luciferase growth in erythrocytes, 48 h. Potency, µM (titrated, usually from 28.7 µM), for inactives: top-dose activity change, negative = inhibition, usual class: inhibitors. 310,000 tested, 5.9% active; note: % is set by controls: 0 for no effect and ±100 for the full control effect
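In quantitative HTS format, infected erythrocytes bearing luciferase-reporter parasites were treated for a single generation at 37 C. Luminescence after adding detection reagent served as the growth measure.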
Active calls of the source: *; i = inactive; ? = inconclusive; · = not tested or not shown; [ ] = dose if it differs, or a comment. In the library only some 11% were active in any assay of this set; here they are far more common. Unless noted, calls come from the whole dose curve; as a rule, active = well fitted inhibition curve with a large enough effect; inconclusive = small, poorly fitted or top-dose-only effect, or another doubt; inactive = no such curve, though single readings can be large or run the other way. Potency is the fitted concentration of half-maximal effect.

SMILES	HCV inh	NS1 function inh	VACV mCherry inh	Vaccinia Venus	Pf growth 96h	Pf growth 48h
CCCCc1nc(NCC2CCCO2)c(C#N)c2c1COC(C)(C)C2 (configuration not stated)	-7.0%	-9.1%	-13.9%	-7.7%	?	?
COc1ccc(-c2cc(-c3cccs3)c(C#N)c(SCC(=O)NCc3ccccc3)n2)cc1	-29.0%	5.1%	-9.7%	-13.1%	18.7%	?
CCN(Cc1ccc(C#CCCO)cc1)CC1CCCN(CCc2cccc(OC)c2)C1 (configuration not stated)	11.2µM*	-11.7%	·	·	2.08µM*	?
CN1CCN(C2Cc3cc(F)ccc3Sc3ccc(Cl)cc32)CC1 (configuration not stated)	-13.3%	·	·	·	·	·
Cc1ccc(C)c(Oc2cc(F)nc(N)n2)c1	-15.2%	-51.2%	-22.0%	-1.6%	-2.8%	-3.1%
COc1ccccc1NS(=O)(=O)c1cccc(C(=O)NN=C2CCCC2)c1	2.4%	·	-23.1%	-17.9%	-12.9%	-15.3%
COc1ccc(C(C[N+](=O)[O-])c2c(C)cc3ccccn23)cc1 (configuration not stated)	?	·	-22.4%	-7.6%	11.7µM*	10.4µM*
CC(=O)Nc1ccc(C(=O)CSc2nc3ccccc3n2CC(=O)N2CCCC2)cc1	4.0%	3.4%	·	·	3.7µM*	·
CC1=C(C(=O)OCc2ccccc2)C(c2ccccc2Br)NC(=O)N1 (configuration not stated)	10µM*	11.8%	i	-13.7%	65.7%	9.5%
CCn1c(NC(=O)c2ccccc2)nc2ccccc21	7.2%	-57.4%	-6.1%	-12.4%	10.4µM*	11.7µM*
COc1cc(C)c(NC(=O)c2cc(C3CC3)nc3c2cnn3C(C)C)cc1OC	5.01µM*	·	·	·	?	?
C=CCOC1=CS(=O)(=O)N(Cc2ccc(Br)cc2)c2ccc(Br)cc21	20µM*	·	?	-14.6%	·	·
CC(C)(C)NC(=O)c1nc2ccccc2s1	17.4%	-7.1%	·	5.7%	14.2%	-11.1%
CCCCN(CC)CCNC(=O)CCC(=O)Nc1ccc2nc(N3CCN(C)CC3)cc(C)c2c1	-15.7%	·	?	-14.7%	-12.6%	?
COc1ccc(-n2c(SCC(=O)Nc3ccc(C(N)=O)cc3)nc3ccccc3c2=O)cc1OC	-14.4%	7.8%	i	-6.6%	?	-16.6%[0.00184 µM]
CC(=O)NCCOC(=O)Nc1cccnc1	35.5%	6.2%	i	-6.1%	23.5%	1.85µM*
O=C(c1ccccc1Cl)N1CCN(S(=O)(=O)c2cccs2)CC1	·	7.2%	-2.6%	-13.7%	27.9%	12.0%
CCOC(=O)N1CCN(C(=O)CN(Cc2ccc(Cl)cc2)S(=O)(=O)c2ccccc2)CC1	-2.8%	-17.3%	·	·	?	8.28µM*
COc1ccc(-c2nc(CN3CCCCC3c3cccnc3)c(C)o2)c(F)c1 (configuration not stated)	?	4.4%	-10.1%	-17.0%	?	9.28µM*
N#CCCN(C(=O)CCl)c1cccc(Cl)c1	?	·	·	·	5.22µM*	?
CC(C)=CCN1CCN(Cc2cccc3nonc23)CC1CCO (configuration not stated)	14.4%	-1.7%	-17.9%	-18.3%	2.08µM*	3.8%
CCOC(=O)c1sc2nc3c(cc2c1N)COC(C)(CC)C3 (configuration not stated)	?	?	·	·	-27.9%	86.7%
Cc1cc(CN(C)C(=O)CC2C(=O)NCCN2Cc2ccc(-c3ccccc3)cc2)on1 (configuration not stated)	-3.3%	8.2%	·	·	10.4µM*	-16.6%
C=Cn1cc[n+](CC(=O)c2cccs2)c1	6.5%	-4.3%	·	·	6.57µM*	?
N#Cc1c(-c2ccccc2)nc(SCc2nc(N)nc(N3CCCCC3)n2)[nH]c1=O	-10.6%	-35.5%	-11.3%	-7.6%	?	-0.1%
SMILES	HCV inh	NS1 function inh	VACV mCherry inh	Vaccinia Venus	Pf growth 96h	Pf growth 48h
COc1ccc(-c2noc(CN(C)C(=O)CCN3C(=O)[C@H]4CC=CC[C@H]4C3=O)n2)cc1	?	-12.0%	·	·	?	?
O=[N+]([O-])c1ccc(O)c(/C=N/Nc2ccc(Cl)nn2)c1	3.98µM*	-58.9%	1.12µM*	?	0.37µM*	0.415µM*
CCOC(=O)C1=C(C)Nc2sc(C(=O)c3ccc(F)cc3)c(N)c2C1c1ccc(C(=O)OC)cc1 (configuration not stated)	7.08µM*	?	i	-8.0%	4.65µM*	7.38µM*
Fc1ccccc1Cc1noc(CN2CCN(Cc3ccc4c(c3)OCO4)CC2)n1	-12.5%	-4.2%	-8.8%	-18.6%	?	31.4%
Cc1cc(C(=O)N/N=C/c2ccc3c(c2)OCO3)c(C)o1	-0.4%	-8.4%	-4.3%	-0.4%	43.4%	80.8%
O=C(NC(=S)NNC(=O)[C@H]1C[C@@H]1c1ccccc1)c1cccc(F)c1	-9.3%	-1.3%	-6.0%	-8.7%	?	96.3%
CC(C)n1c(=O)c(C=Nc2ccc(S(N)(=O)=O)cc2)c(O)n(Cc2ccco2)c1=O	7.9%	13.7%	i	-1.8%	-7.6%	0.4%
Cc1cc(NC(=O)C(C)Sc2nc(-c3cccs3)nc3ccccc23)no1 (configuration not stated)	?	·	-27.6%	?	?	?
C[C@H](CCC(=O)O)[C@H]1CC[C@H]2[C@@H]3CC[C@@H]4C[C@H](O)CC[C@]4(C)[C@H]3C[C@H](O)[C@]12C	14.2%	·	-3.7%	-14.7%	-7.1%	-6.6%
COc1ccc(NC(=O)CSc2nnc(-c3ccccn3)n2Cc2ccco2)cc1OC	-0.1%	-8.3%	·	·	?	11.7%
COc1ccccc1N1CCN(C(=O)CN2C(=O)COc3ccc(S(=O)(=O)N4CCC(C)CC4)cc32)CC1	·	·	-10.1%	-2.5%	·	·
COc1ccc(Cl)cc1C(=O)Nc1ccccc1N1CCCCC1	11.2µM*	-7.7%	·	·	?	3.7%[0.00184 µM]
O=C(CCc1nc2ccccc2s1)N1CCN(S(=O)(=O)c2cccs2)CC1	-21.1%	-8.0%	·	·	13.1µM*	?
C=CC(=O)Nc1cccc(Oc2ncnc3[nH]cc(-c4cnc5ccccc5c4)c23)c1	?	·	?	11.2µM*	·	·
N#Cc1cc(C(=O)c2ccccc2O)cn(-c2ccc(Cl)cc2)c1=O	?	·	-1.2%	-12.6%	32.2%[5.75 µM]	?
CCCS(=O)(=O)N1CCC(C(=O)NCCCOCC)CC1	12.0%	-2.3%	-14.6%	-3.4%	14.7µM*	40.2%
COC(=O)[C@]1(Cc2ccccc2)N[C@H](c2ccc(-c3ccc(F)cc3)cc2)[C@@H]2C(=O)N(C)C(=O)[C@@H]21	11.2µM*	·	-16.2%	?	13.1µM*	?
C=Cn1cc[n+](CC(=O)c2ccc(Br)s2)c1	9.4%	10.5%	·	·	3.29µM*	?
c1ccc2c(-c3nnc(SCc4cn5ccccc5n4)o3)c[nH]c2c1	-17.8%	-1.5%	-26.5%	-12.9%	11.7µM*	·

Assay outcomes deposited in PubChem by National Center for Advancing Translational Sciences (NCATS).
